Reference: PubChem BioAssay AID1159580 (chemical genetic matrix, 2015)
Values joined by “and” are separate entries in the source; they are usually repeats but may differ in a detail not shown here. Equal values may be shown once. About 2,000 (36%) of roughly 5,500 compounds were called active. Inconclusive results (about 18%) are left out. Rule as the data show it: active = normalized growth mostly below about 0.91 (no sharp cut-off); inconclusive = no clear call, values can overlap the other calls; inactive = mostly above about 0.92. The list shows a part of the results.

Experiment: chemical genetic growth profiling, strain panel (AID 1159580);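 also: tested at 20 µM; growth read once vehicle control cultures reached saturation at 30 °C; 1 = growth at the plate median or of vehicle wells; lower values mean less growth of the strain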
Conditions: S. cerevisiae deletion strains, growth OD

Measured: normalized growth

NC[C@H]1O[C@H](O[C@H]2C(O[C@@H]3O[C@H](CO)[C@@H](O)[C@H]3O)[C@@H](O)[C@H](N)C[C@@H]2N)[C@H](N)[C@@H](O)[C@@H]1O (some centres not stated)
inactive: locus YAL013W, strain DEP1, hits give low values 1 | locus YAL021C, strain ccr4, hits give low values 1.02 | locus YAL026C, strain drs2, hits give low values 0.998 | locus YAL030W, strain snc1, hits give low values 0.994 | locus YBL061C, strain skt5, hits give low values 0.997 | locus YBR009C, strain hhf1, hits give low values 0.975 | locus YBR021W, strain FUR4, hits give low values 0.969 | locus YBR023C, strain chs3, hits give low values 0.995 | locus YBR171W, strain sec66, hits give low values 0.992 | locus YBR229C, strain ROT2, hits give low values 0.99 | locus YBR231C, strain swc5, hits give low values 0.998 | locus YBR279W, strain paf1, hits give low values 0.999 | locus YCL011C, strain gbp2, hits give low values 1 | locus YCL016C, strain dcc1, hits give low values 0.996 | locus YCL029C, strain bik1, hits give low values 0.987 | locus YCL061C, strain MRC1, hits give low values 0.989 | locus YCL069W, strain vba3, hits give low values 0.997 | locus YCR088W, strain abp1, hits give low values 0.998 | locus YDL005C, strain med2, hits give low values 1.01 | locus YDL035C, strain GPR1, hits give low values 1.01 | locus YDL040C, strain nat1, hits give low values 0.983 | locus YDL074C, strain BRE1, hits give low values 0.985 | locus YDL101C, strain DUN1, hits give low values 0.987 | locus YDL134C, strain PPH21, hits give low values 0.988 | locus YDL185W, strain tfp1, hits give low values 0.983 | locus YDL192W, strain arf1, hits give low values 0.996 | locus YDR001C, strain nth1, hits give low values 0.989 | locus YDR069C, strain doa4, hits give low values 0.99 | locus YDR101C, strain arx1, hits give low values 0.972 | locus YDR137W, strain rgp1, hits give low values 1.02 | locus YDR150W, strain NUM1, hits give low values 1 | locus YDR159W, strain sac3, hits give low values 0.982 | locus YDR162C, strain NBP2, hits give low values 1 | locus YDR195W, strain ref2 0.939 | locus YDR297W, strain sur2, hits give low values 0.99 | locus YDR318W, strain mcm21, hits give low values 0.996 | locus YDR334W, strain swr1, hits give low values 0.997 | locus YDR335W, strain msn5, hits give low values 0.994 | locus YDR388W, hits give low values 0.992 | locus YDR392W, strain spt3, hits give low values 0.918 | locus YDR502C, strain sam2, hits give low values 0.998 | locus YEL003W, strain gim4, hits give low values 1 | locus YEL037C, strain rad23, hits give low values 0.995 | locus YEL061C, strain CIN8 (second series), hits give low values 0.991 | locus YEL061C, strain CIN8, hits give low values 0.999 | locus YER015W, strain faa2, hits give low values 0.998 | locus YER016W, strain bim1, hits give low values 0.993 | locus YER110C, hits give low values 0.993 | locus YER111C, strain swi4, hits give low values 0.977 | locus YER155C, strain BEM2 (second series), hits give low values 0.974 | locus YER155C, strain BEM2, hits give low values 0.957 | locus YER167W, strain BCK2, hits give low values 1 | locus YFR010W, strain ubp6, hits give low values 0.999 | locus YGL078C, strain dbp3, hits give low values 0.988 | locus YGL086W, strain mad1, hits give low values 0.994 | locus YGL167C, strain pmr1, hits give low values 0.992 | locus YGL173C, strain kem1, hits give low values 1 | locus YGL227W, strain vid30, hits give low values 0.989 | locus YGL240W, strain doc1, hits give low values 0.991 | locus YGL248W, strain PDE1, hits give low values 0.994 | locus YGL253W, strain hxk2, hits give low values 0.985 | locus YGR078C, strain PAC10, hits give low values 0.994 | locus YGR135W, strain pre9, hits give low values 0.985 | locus YGR229C, strain SMI1, hits give low values 1.03 | locus YGR252W, strain gcn5, hits give low values 1.08 | locus YHR013C, strain ard1, hits give low values 0.976 | locus YHR027C, strain rpn1, hits give low values 1 | locus YHR030C, strain SLT2, hits give low values 0.994 and 0.986 | locus YHR079C, strain IRE1 (second series), hits give low values 0.983 | locus YHR079C, strain IRE1, hits give low values 0.993 | locus YHR094C, strain hxt1, hits give low values 0.99 | locus YHR129C, strain ARP1, hits give low values 0.986 | locus YHR142W, strain chs7, hits give low values 1.01 | locus YHR200W, strain rpn10, hits give low values 0.989 | locus YIL066C, strain RNR3, hits give low values 0.991 | locus YIL073C, strain SPO22, hits give low values 1.01 | locus YIL125W, strain kgd1, hits give low values 1 | locus YIR030C, strain dcg1, hits give low values 0.988 | locus YJL092W, strain hpr5, hits give low values 0.994 | locus YJL095W, strain BCK1 (second series), hits give low values 0.995 | locus YJL095W, strain BCK1, hits give low values 0.984 and 1.02 | locus YJL115W, strain asf1, hits give low values 0.995 | locus YJL129C, strain trk1, hits give low values 1 | locus YJL134W, strain LCB3, hits give low values 0.992 | locus YJL154C, strain vps35, hits give low values 0.986 | locus YJL164C, strain tpk1, hits give low values 1 | locus YJL166W, strain qcr8, hits give low values 1.01 | locus YJL168C, strain set2, hits give low values 0.986 | locus YJL187C, strain SWE1 (second series), hits give low values 0.991 | locus YJL187C, strain SWE1, hits give low values 0.997 | locus YJR043C, strain POL32, hits give low values 0.994 | locus YJR066W, strain TOR1, hits give low values 0.93
